Data published in PubChem BioAssay (NCATS).
Records with an inconclusive call do not appear. Calls of active or inactive are those of the source. Unless noted, the call rests on the fitted dose curve.

What was measured:
[1] = target: Rap guanine nucleotide exchange factor 3 (Homo sapiens) (UniProt O95398); assay: Confirmatory qHTS for agonist of cAMP-regulated guanine nucleotide exchange factor 3 (EPAC1) (AID 1645881; active means well fitted activation curve with a large enough effect;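 further: EPAC1 catalysed release of BODIPY-GDP from Rap1B seen as fluorescence loss; nearly all actives have a fitted effect of over 75% in size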); details: EPAC1 Rap1B BODIPY-GDP exchange fluorescence, 100% = cAMP control response; series mostly up to 154 µM
Sequence of Rap guanine nucleotide exchange factor 3 (Homo sapiens) (O95398 whole entry, looked up): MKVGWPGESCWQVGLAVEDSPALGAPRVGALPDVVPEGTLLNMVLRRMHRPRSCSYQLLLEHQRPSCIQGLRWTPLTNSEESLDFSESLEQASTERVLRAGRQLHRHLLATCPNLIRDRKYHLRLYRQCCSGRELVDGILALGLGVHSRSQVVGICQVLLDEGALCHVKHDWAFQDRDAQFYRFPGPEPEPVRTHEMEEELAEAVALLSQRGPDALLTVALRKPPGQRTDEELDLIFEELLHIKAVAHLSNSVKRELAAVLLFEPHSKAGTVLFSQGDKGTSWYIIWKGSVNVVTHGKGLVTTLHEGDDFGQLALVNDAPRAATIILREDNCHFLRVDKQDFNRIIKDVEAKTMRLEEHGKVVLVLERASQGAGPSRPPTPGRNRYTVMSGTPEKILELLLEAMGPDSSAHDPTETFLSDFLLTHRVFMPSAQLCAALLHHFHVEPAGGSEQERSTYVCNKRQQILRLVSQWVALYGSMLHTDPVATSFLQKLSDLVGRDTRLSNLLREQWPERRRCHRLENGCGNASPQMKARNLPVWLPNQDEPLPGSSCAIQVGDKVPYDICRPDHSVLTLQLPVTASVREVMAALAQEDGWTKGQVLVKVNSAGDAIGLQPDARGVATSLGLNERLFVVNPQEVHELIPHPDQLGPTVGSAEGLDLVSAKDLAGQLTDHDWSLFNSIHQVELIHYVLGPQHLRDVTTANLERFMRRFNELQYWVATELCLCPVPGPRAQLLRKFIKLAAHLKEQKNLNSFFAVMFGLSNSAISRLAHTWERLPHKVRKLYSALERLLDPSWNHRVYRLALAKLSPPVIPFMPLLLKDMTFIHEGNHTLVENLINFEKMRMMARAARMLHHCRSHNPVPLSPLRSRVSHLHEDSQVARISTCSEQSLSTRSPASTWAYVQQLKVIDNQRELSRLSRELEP

[2] = target: Rap guanine nucleotide exchange factor 4 (Homo sapiens) (UniProt Q8WZA2); assay: Confirmatory qHTS for agonist of cAMP-regulated guanine nucleotide exchange factor 4 (EPAC2) (AID 1645884; active means well fitted activation curve with a large enough effect;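 further: nucleotide exchange releases bodipy-GDP from Rap1 and this lowers its fluorescence; on the % scale 0 is the no-effect control and ±100 the full control effect; nearly all actives have a fitted effect of over 65% in size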); details: EPAC2 GEF activity, Rap1B-BODIPY-GDP fluorescence, percent relative to cAMP agonist control; series mostly up to 154 µM
Sequence of Rap guanine nucleotide exchange factor 4 (Homo sapiens) (Q8WZA2 whole entry, looked up): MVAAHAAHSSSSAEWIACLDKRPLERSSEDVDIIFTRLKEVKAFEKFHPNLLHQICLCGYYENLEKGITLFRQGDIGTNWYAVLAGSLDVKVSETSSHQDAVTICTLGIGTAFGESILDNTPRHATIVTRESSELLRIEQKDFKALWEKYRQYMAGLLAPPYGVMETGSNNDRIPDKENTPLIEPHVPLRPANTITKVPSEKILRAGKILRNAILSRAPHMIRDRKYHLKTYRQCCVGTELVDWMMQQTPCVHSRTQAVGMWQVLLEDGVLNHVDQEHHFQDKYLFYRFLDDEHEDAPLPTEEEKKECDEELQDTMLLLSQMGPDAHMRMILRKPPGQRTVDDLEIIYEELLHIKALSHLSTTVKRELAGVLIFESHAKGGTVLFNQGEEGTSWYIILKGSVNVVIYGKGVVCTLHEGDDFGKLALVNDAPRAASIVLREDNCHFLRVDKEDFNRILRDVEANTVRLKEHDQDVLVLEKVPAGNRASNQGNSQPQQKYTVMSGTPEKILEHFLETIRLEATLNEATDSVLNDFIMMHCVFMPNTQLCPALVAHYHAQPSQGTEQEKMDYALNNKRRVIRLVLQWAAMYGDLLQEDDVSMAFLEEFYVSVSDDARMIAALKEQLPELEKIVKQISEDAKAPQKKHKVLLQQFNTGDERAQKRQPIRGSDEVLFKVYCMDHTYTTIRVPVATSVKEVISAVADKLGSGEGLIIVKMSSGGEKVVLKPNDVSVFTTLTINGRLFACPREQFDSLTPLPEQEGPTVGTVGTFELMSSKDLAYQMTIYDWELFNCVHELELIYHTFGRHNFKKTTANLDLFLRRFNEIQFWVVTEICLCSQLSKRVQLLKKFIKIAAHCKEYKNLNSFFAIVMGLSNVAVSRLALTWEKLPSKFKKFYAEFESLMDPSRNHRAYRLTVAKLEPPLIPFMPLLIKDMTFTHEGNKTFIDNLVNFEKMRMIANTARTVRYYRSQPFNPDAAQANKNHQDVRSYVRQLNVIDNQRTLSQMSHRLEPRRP

[3] = target: Catechol O-methyltransferase (Homo sapiens) (UniProt P21964); assay: Confirmatory Screen for Target Class Profiling of Small Molecule Inhibitors of Methyltransferases (AID 1745852); details: MTase-Glo luminescence, SAH detection, recombinant enzyme; measured here: COMT max response; stronger effect = lower value; further: potency means the concentration at half of the fitted maximal effect; on activity change, negative = inhibition: on the % scale 0 is the no-effect control and ±100 the full control effect
Sequence of Catechol O-methyltransferase (Homo sapiens) (P21964 whole entry, looked up): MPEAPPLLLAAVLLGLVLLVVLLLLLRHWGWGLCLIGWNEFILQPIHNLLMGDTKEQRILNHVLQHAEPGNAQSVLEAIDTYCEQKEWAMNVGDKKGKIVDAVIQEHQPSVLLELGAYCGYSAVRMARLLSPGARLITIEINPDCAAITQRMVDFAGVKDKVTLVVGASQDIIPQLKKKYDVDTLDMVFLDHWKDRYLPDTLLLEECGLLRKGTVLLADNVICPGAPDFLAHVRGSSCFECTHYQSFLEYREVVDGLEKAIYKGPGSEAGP

[4] = target: Guanidinoacetate N-methyltransferase (Homo sapiens) (UniProt Q14353); assay: as above; details: MTase-Glo luminescence, SAH detection, recombinant enzyme; activity change, negative = inhibition: at 57.3 µM (top of the series) unless noted
[5] = target: Nicotinamide N-methyltransferase (Homo sapiens) (UniProt P40261); assay: as above; details: MTase-Glo luminescence, SAH detection, recombinant enzyme; measured here: NNMT max response; stronger effect = lower value
Sequence of Nicotinamide N-methyltransferase (Homo sapiens) (P40261 whole entry, looked up): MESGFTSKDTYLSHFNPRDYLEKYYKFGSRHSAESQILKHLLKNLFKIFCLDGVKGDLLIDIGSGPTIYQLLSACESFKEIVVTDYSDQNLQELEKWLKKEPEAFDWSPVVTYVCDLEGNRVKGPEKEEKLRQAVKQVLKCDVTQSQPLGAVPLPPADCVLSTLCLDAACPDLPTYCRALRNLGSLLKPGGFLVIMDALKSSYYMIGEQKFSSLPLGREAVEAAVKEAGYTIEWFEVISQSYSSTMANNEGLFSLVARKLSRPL

[6] = target: Phenylethanolamine N-methyltransferase (Homo sapiens) (UniProt P11086); assay: as above; details: MTase-Glo luminescence, SAH detection, recombinant enzyme; measured here: PNMT max response; stronger effect = lower value
Sequence of Phenylethanolamine N-methyltransferase (Homo sapiens) (P11086 whole entry, looked up): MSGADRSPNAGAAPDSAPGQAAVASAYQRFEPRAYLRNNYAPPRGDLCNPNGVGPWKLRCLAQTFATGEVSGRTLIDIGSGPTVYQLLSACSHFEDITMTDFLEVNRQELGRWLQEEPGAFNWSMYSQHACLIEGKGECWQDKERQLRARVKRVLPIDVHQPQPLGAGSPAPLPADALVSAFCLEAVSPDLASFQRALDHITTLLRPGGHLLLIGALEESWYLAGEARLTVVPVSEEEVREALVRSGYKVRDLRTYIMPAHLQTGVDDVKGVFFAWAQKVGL

SMILES	outcome [1]	outcome [2]	activity [3] [%]	activity change, negative = inhibition [4]	activity [5] [%]	activity [6] [%]	Potency [4]
C=C1C[C@]23C[C@@]1(O)CC[C@H]2[C@@]12C=C[C@H](O)[C@@](C)(C(=O)O1)[C@H]2[C@@H]3C(=O)O	inactive	inactive					
COc1cc(/C=C/C(=O)OCC2OC(OC3(CO)OC(CO)C(O)C3O)C(O)C(O)C2O)ccc1O (centres undefined)			-68.2	-1.33% [at 29.8 µM]	-1.16	3.04	
CC1=CC(=O)C(=C(C)C)CC2C(C)(O)CCC12O (centres undefined)			-81.2	0.373%	2.29	1.07	
O=C(O)c1cccc(CN2C(=O)/C(=C(\c3ccccc3)c3ccc(Cl)cc3)c3ccccc32)c1			-6.02	-1.74%	-41.9	-8.16	
C=C(C(=O)O)[C@H]1C[C@]2(C)C(=O)CC[C@]23O[C@H]1C[C@@H]3C			-84.1	-1.21%	-2.06	-0.38	
COCc1c(O)c(C(=O)O)c(C)c2c1OC(=O)c1c(C)cc(O)c(CO)c1O2			-62.5	-4.52%	-3.54	-4.35	
CC1CC(=O)C2=C(O1)OC1(C)CCC3C(C)(C)C4OC4C(=O)C3(C)C1C2 (centres undefined)			-27.1	0%	-84.6	-2.49	
C=C[C@H]1[C@H](O[C@@H]2O[C@H](CO)[C@@H](O)[C@H](O)[C@H]2O)OC=C(C(=O)OC)[C@H]1CCO			-72.1	-3.63%	-12.2	-3.1	
C=C(C(=O)O)[C@@H]1CC[C@H](C)[C@@H]2CC(=O)C(C)=C2C1			-63.8	1.33%	-2.63	-9	
C[C@@H]1O[C@@H](OC[C@H]2O[C@@H](OCc3ccccc3)[C@H](O)[C@@H](O)[C@@H]2O)[C@H](O)[C@H](O)[C@H]1O			-64.3	-3.1% [at 29.8 µM]	-3.31	-2.48	
O=C(O)CCc1ccc(NCc2cccc3c2CCCN3CCOc2ccccc2)cc1F			-3.27	-0.799%	-32.3	-5.97	
C/C(=C\CC/C(C)=C/CC[C@]1(C)CCc2cc(O)cc(C)c2O1)CC/C=C(\C)C(=O)O			-20.5	0% [at 29.8 µM]	-14.3	-0.0782	
Nc1ncnc2c1ncn2[C@H]1O[C@@H](C(=O)N2CCN(CC(=O)Nc3cccc4c3CNC4=O)CC2)[C@H](O)[C@@H]1O			-12.8		-14.5	-35.1	21.5 µM (active)
O=c1[nH]ccc2nc(-c3ccc(CN4CCC(c5nc(-c6ccccn6)n[nH]5)CC4)cc3)c(-c3ccccc3)cc12			-10.1	-7.59%	-47.8	-18	
C=C1CC/C=C(/CO)C(=O)C[C@@H]2[C@@H]1C[C@@]2(C)COC(C)=O			-65.6	0%	0.048	1.6	
O=C(CCc1ccccc1)c1c(O)c([C@@H]2O[C@H](CO)[C@@H](O)[C@H](O)[C@H]2O)c(O)c([C@@H]2O[C@H](CO)[C@@H](O)[C@H](O)[C@H]2O)c1O			-89.3	2.13% [at 19.1 µM]	-0.132	4.21	
CC(=O)OC/C(=C/C(=O)O)CC[C@@H]1C(C)=CC(=O)[C@@H]2C(C)(C)CCC[C@@]12C			-62.3	0%	-1.14	-1.13	
CC(C)c1cc2c(c(O)c1O)[C@@]13CCCC(C)(C)C1[C@@H](O)[C@@H]2OC3=O (some centres undefined)			-82.4	-4.37%	-4.78	-0.254	
CC(C)N(CCCNC(=O)Nc1ccc(C(C)(C)C)cc1)C[C@H]1O[C@@H](n2ccc3c(N)ncnc32)[C@H](O)[C@@H]1O			-14.9	-7.92%	-18.1	-18.6	
CC1(CO)CC(O)C2(C)CCC3(C)C(=CCC4C5(C=O)CCC(OC6OC(C(=O)O)C(O)C(O)C6OC6OC(C(=O)O)C(O)C(O)C6O)C(C)(C)C5CCC43C)C2C1 (centres undefined)			-73.8	0.442% [at 19.1 µM]	-0.108	1.8	
C=Cc1cc2oc(-c3ccc(O)c(F)c3)nc2cc1O			-57		-39.5	-56.3	30.4 µM (active)
CC1OC(OC2C(OC(=O)[C@]34CCC(C)(C)C[C@H]3C3=CCC5[C@@]6(C)CC[C@H](OC7OC(C(=O)O)C(O)C(O)C7O)C(C)(C)C6CC[C@@]5(C)[C@]3(C)CC4O)OC(CO)C2O)C(O)C(O)C1OC1OCC(O)C(O)C1O (some centres undefined)			-87.7	0% [at 19.1 µM]	-6.05	-8.02	
CC(=O)NC(Cc1c[nH]c2ccccc(=O)c12)C(=O)O (centres undefined)			-73.7	0%	3.04	-0.114	
COc1cc(C2Oc3c(OC)cc(/C=C/C(=O)OC4CC(O)(C(=O)O)CC(O)C4O)cc3C2CO)ccc1O (centres undefined)			-71.9	-2.32% [at 29.8 µM]	-1.14	-2.58	
